# In PubChem BioAssay (NCATS):
# Results filed as inconclusive are left out. Where a call stands in place of a potency, no number is given. Calls of active or inactive are those of the source. Unless noted, calls come from the whole dose curve; as a rule, active = well fitted curve in the direction sought with a large enough effect; inconclusive = small, poorly fitted or top-dose-only effect, or another doubt; inactive = no such curve, though single readings can be large; an effect the other way counts as inactive or inconclusive.
# Tests used:
# [1] = Confirmation and Secondary Assay for Modulators of Hemoglobin Beta Chain Splicing at IVS2 654 locus (AID 910);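 note: per-well total GFP intensity by laser scanning cytometry after 2-day treatment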
# Procedure, shortened: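 HeLa cells stably carrying EGFP interrupted by mutant beta-globin IVS2-654 intron (CMV-driven) were treated with compound for 2 days at 37C; corrected splicing was scored as total peak GFP intensity per well (488 nm excitation, 500-520 nm emission).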
# [2] = Confirmation and Secondary Assay for Modulators of Hemoglobin Beta Chain Splicing at IVS2 705 locus (AID 930);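 note: HeLa cells stably expressing the EGFP-705 splicing reporter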
# Procedure, shortened: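 HeLa cells stably carrying EGFP interrupted by mutant beta-globin IVS2-705 intron (CMV-driven) were seeded at 500 cells/well, treated next day with compound for 2 days at 37C; corrected splicing restores EGFP, read as total peak GFP intensity per well.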
# [3] = qHTS Assay for Lipid Storage Modulators (AID 1519; calls by dose curve); conditions: Drosophila S3 cells, BODIPY lipid droplet/cell ratio, laser cytometry, cells loaded with oleic acid; for activity change, negative = inhibition: at 57.5 µM (top of the series)
# Procedure, shortened: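 Cells seeded at 5,000 per well were treated with compounds over a concentration series and loaded with oleic acid (400 uM, as added). Lipid droplet fluorescence (488 nm excitation, 500-530 nm channel) was read by laser-scanning cytometry and normalized to 20 uM Triacsin C.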
# [4] = target: Luciferin 4-monooxygenase (Photinus pyralis) (UniProt P08659); assay: Biochemical firefly luciferase enzyme assay for NPC (AID 624030); note: nearly all actives have a fitted effect of over 70% in size; note: potency is the fitted concentration of half-maximal effect;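 for activity change, negative = inhibition: purified P. pyralis luciferase at 10 nM with luciferin and ATP substrate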
# Procedure, shortened: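 Counter-screen for direct inhibition of the luciferase enzyme by approved-drug library compounds, run at 10 nM enzyme in 50 mM Tris acetate (final). Luminescence was read within 5 min of enzyme-buffer addition and normalized to PTC124 versus DMSO (0%).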
# [5] = S16 Schwann cell PMP22 intronic element beta-lactamase assay (AID 624044; calls by dose curve; note: nearly all actives have a fitted effect of over 15% in size)
# Procedure, shortened: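 Rat S16 Schwann cells with beta-Lac driven by a PMP22 intronic element, compound-treated 24 h at 37 °C. LiveBLAzer FRET B/G read: 460 nm normalized to potassium clavulanate vs DMSO; 535 nm FRET as viability; concentration-effect curves classified.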
# [6] = qHTS profiling for inhibitors of Plasmodium falciparum proliferation (AID 504749); note: potency is the fitted concentration of half-maximal effect; for all read-outs here: nearly all actives have a fitted effect of over 60% in size; conditions: P. falciparum in erythrocytes, SYBR Green DNA, 72 h; for activity, negative = inhibition: at 28.7 µM (top of the series)
# Procedure, shortened: (§1)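 P. falciparum-infected erythrocytes (0.3% parasitemia, 2.5% hematocrit final) were exposed to compounds for 72 h at 37 C in 5% CO2, then lysed with SYBR Green buffer overnight at room temperature; parasite DNA fluorescence was normalized to artemisinin and DMSO controls.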
# C2A = assay: as above; conditions: P. falciparum in erythrocytes, SYBR Green DNA, 72 h; series mostly up to 12.8 µM
# Procedure, shortened: as §1
# CP191 = assay: as above; conditions: P. falciparum in erythrocytes, SYBR Green DNA, 72 h; series mostly up to 12.8 µM
# Procedure, shortened: as §1
# CP201 = assay: as above; conditions: P. falciparum in erythrocytes, SYBR Green DNA, 72 h; series mostly up to 12.8 µM
# Procedure, shortened: as §1
# CP238 = assay: as above; conditions: P. falciparum in erythrocytes, SYBR Green DNA, 72 h; series mostly up to 12.8 µM
# Procedure, shortened: as §1
# CP262 = assay: as above; conditions: P. falciparum in erythrocytes, SYBR Green DNA, 72 h; series mostly up to 12.8 µM
# Procedure, shortened: as §1
# CP268 = assay: as above; conditions: P. falciparum in erythrocytes, SYBR Green DNA, 72 h; series mostly up to 12.8 µM
# Procedure, shortened: as §1
# CP315 = assay: as above; conditions: P. falciparum in erythrocytes, SYBR Green DNA, 72 h; series mostly up to 12.8 µM
# Procedure, shortened: as §1
# DFO2036 = assay: as above; conditions: P. falciparum in erythrocytes, SYBR Green DNA, 72 h; series mostly up to 12.8 µM
# Procedure, shortened: as §1
# ECU = assay: as above; conditions: P. falciparum in erythrocytes, SYBR Green DNA, 72 h; series mostly up to 12.8 µM
# Procedure, shortened: as §1
# FAB9 = assay: as above; conditions: P. falciparum in erythrocytes, SYBR Green DNA, 72 h; series mostly up to 12.8 µM
# Procedure, shortened: as §1
# PC15 = assay: as above; conditions: P. falciparum in erythrocytes, SYBR Green DNA, 72 h; series mostly up to 12.8 µM
# Procedure, shortened: as §1
# PC49 = assay: as above; conditions: P. falciparum in erythrocytes, SYBR Green DNA, 72 h; series mostly up to 12.8 µM
# Procedure, shortened: as §1
# [7] = target: Cytochrome P450 3A4 (Homo sapiens) (UniProt P08684); assay: qHTS Assay for Inhibitors and Substrates of Cytochrome P450 3A4 (AID 884); note: nearly all actives have a fitted effect of over 50% in size
# Procedure, shortened: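 20 nM human CYP3A4 with 25 uM Luciferin-PPXE (at KM) in 200 mM KPO4, preincubated 10 min with compound; NADPH regeneration started a 60 min RT reaction. Luciferin detected by luminescence, normalized to 57 uM ketoconazole as full inhibition.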
# [8] = target: Ubiquitin carboxyl-terminal hydrolase 1 (Homo sapiens) (UniProt O94782); assay: Inhibitors of USP1/UAF1: Pilot qHTS (AID 504865); note: nearly all actives have a fitted effect of over 35% in size; note: potency is the fitted concentration of half-maximal effect;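 for activity change, negative = inhibition: rhodamine fluorescence freed from ubiquitin-rhodamine substrate followed over time; top concentration of the series differs between compounds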
# Procedure, shortened: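 Kinetic fluorescence assay: 1nM USP1/UAF1, 15 min compound preincubation, then 150nM Ub-Rho; 480/540 nm.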
# [9] = measured here: cell count channel max response
# [10] = measured here: lipid channel max response
# Luciferin 4-monooxygenase (Photinus pyralis), sequence (P08659 whole entry, looked up): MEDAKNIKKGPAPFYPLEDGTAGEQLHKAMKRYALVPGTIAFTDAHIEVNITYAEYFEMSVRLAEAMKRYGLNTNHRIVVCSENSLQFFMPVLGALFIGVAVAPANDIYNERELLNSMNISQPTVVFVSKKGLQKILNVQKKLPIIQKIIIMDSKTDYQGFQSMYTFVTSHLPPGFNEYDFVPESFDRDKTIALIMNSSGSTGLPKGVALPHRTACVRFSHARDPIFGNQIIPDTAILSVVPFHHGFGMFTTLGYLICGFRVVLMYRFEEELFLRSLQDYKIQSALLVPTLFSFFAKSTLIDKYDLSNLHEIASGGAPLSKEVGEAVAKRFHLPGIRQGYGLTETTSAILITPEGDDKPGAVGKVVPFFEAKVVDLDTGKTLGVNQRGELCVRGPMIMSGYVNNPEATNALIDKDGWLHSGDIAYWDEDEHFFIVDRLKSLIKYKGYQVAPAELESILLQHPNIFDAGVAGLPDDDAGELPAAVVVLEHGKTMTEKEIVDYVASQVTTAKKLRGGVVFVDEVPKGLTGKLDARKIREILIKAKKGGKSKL
# Ubiquitin carboxyl-terminal hydrolase 1 (Homo sapiens), sequence (O94782 whole entry, looked up): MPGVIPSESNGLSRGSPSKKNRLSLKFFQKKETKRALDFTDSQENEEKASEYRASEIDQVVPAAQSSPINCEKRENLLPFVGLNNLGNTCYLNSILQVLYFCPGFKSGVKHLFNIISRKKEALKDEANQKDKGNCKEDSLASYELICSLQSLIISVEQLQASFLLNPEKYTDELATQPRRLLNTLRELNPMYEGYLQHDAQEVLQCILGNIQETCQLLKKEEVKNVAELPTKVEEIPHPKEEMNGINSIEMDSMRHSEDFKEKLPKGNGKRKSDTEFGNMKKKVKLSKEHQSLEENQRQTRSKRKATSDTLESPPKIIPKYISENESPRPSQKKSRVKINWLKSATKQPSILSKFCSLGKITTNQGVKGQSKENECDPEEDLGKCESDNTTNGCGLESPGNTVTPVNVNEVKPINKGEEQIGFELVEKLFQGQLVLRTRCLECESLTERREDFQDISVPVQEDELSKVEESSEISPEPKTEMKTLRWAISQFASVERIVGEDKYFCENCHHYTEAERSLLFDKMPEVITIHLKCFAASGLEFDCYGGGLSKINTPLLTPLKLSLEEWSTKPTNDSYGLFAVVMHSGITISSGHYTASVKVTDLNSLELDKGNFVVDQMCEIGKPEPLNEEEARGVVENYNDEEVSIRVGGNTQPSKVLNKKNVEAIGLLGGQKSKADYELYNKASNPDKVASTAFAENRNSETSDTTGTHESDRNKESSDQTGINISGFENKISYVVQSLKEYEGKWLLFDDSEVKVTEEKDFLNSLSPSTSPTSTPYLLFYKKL
# Cytochrome P450 3A4 (Homo sapiens), sequence (P08684 whole entry, looked up): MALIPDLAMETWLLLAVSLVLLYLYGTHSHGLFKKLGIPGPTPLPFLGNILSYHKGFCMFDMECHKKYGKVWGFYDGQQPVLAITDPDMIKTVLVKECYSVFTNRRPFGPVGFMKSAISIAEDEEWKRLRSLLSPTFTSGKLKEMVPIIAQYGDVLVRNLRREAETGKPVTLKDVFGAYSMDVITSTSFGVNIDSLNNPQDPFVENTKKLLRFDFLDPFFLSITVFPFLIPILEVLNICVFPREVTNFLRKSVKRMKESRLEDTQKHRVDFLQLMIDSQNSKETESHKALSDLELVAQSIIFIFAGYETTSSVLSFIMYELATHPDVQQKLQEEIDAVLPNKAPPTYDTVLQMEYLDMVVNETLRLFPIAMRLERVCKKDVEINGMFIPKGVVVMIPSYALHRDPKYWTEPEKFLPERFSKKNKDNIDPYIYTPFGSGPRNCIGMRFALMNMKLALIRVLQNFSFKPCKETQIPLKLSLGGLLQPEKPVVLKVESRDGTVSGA
smiles,measurement,setting,value
CC(C)=CCC[C@](C)(O)C1CC=C(C)CC1 (stereo partly specified),Potency,[1],inactive
same,Potency,[2],inactive
same,"activity change, negative = inhibition",[3],6.04% (inactive)
same,max response,[3]; [9],-2.85%
same,max response,[3]; [10],4.12%
same,Potency,[4],inactive
same,Potency,[5],inactive
same,"activity, negative = inhibition",[6]; parasite line A,-5.22% (inactive)
same,"activity, negative = inhibition",[6]; parasite line B,7.19% (inactive)
same,Potency,C2A,inactive
same,Potency,CP191,inactive
same,Potency,CP201,inactive
same,Potency,CP238,inactive
same,Potency,CP262,inactive
same,Potency,CP268,inactive
same,Potency,CP315,inactive
same,Potency,DFO2036,inactive
same,Potency,ECU,inactive
same,Potency,FAB9,inactive
same,Potency,PC15,inactive
same,Potency,PC49,inactive
C/C1=C2N=C(/C=C3N=C(/C(C)=C4\[N-]C(C)(C5N=C1C(C)(CCC(=O)NCC(C)OP(=O)([O-])O[C@H]1C(O)C(n6cnc7cc(C)c(C)cc76)O[C@@H]1CO)C5CC(N)=O)C(C)(CC(N)=O)C4CCC(N)=O)C(C)(CC(N)=O)C\3CCC(N)=O)C(C)(C)C/2CCC(N)=O.[CH2-]C1OC(n2cnc3c(N)ncnc32)C(O)C1O.[Co] (stereo partly specified),Potency,[1],inactive
same,Potency,[2],inactive
same,"activity change, negative = inhibition",[3],3.3% (inactive)
same,max response,[3]; [9],22.1%
same,max response,[3]; [10],29.7%
same,Potency,[4],inactive
same,"activity, negative = inhibition",[6]; parasite line A,4.62% (inactive)
same,"activity, negative = inhibition",[6]; parasite line B,4.58% (inactive)
same,Potency,C2A,inactive
same,Potency,CP191,inactive
same,Potency,CP201,inactive
same,Potency,CP238,inactive
same,Potency,CP262,inactive
same,Potency,CP268,inactive
same,Potency,CP315,inactive
same,Potency,DFO2036,inactive
same,Potency,ECU,inactive
same,Potency,FAB9,inactive
same,Potency,PC15,inactive
same,Potency,PC49,inactive
CC1=C(C2=C(C)C(C(C)C)C3=C(C(=O)C(O)C3O)C2O)C(O)C2=C(C(O)C(O)C2=O)C1C(C)C (stereo unspecified),Potency,[7],inactive
same,"activity change, negative = inhibition",[3],1.34% (inactive)
same,max response,[3]; [9],12.4%
same,max response,[3]; [10],12.8%
same,Potency,[8],inactive
O=C(O)C1=C[C@@H](O)[C@@H](O)[C@H](O)C1,"activity change, negative = inhibition",[3],5.96% (inactive)
same,max response,[3]; [9],13.7%
same,max response,[3]; [10],21.4%
same,Potency,[8],inactive
COC1C=CO[C@@]2(C)Oc3c(C)c(O)c4c(O)c(c5c(nc6cc(C)ccn65)c4c3C2=O)NC(=O)/C(C)=C\C=CC(C)C(O)[C@@H](C)C(O)C(C)[C@@H](OC(C)=O)C1C (stereo partly specified),Potency,[1],inactive
same,Potency,[2],inactive
same,"activity change, negative = inhibition",[3],-13.7% (inactive)
same,max response,[3]; [9],-0.865%
same,max response,[3]; [10],-14.4%
same,Potency,[4],inactive
same,Potency,[5],inactive
same,Potency,[6]; parasite line A,14.1 µM (active)
same,Potency,[6]; parasite line B,10 µM (active)
same,Potency,C2A,10 µM (active)
same,Potency,CP191,11.2 µM (active)
same,Potency,CP238,10 µM (active)
same,Potency,CP268,12 µM (active)
same,Potency,CP315,7.57 µM (active)
same,Potency,ECU,12.6 µM (active)
same,Potency,PC15,12.6 µM (active)
C#C[C@]1(O)CCC2C3CCC4=CC(=O)CCC4C3CC[C@@]21C (stereo partly specified),Potency,[1],inactive
same,Potency,[2],inactive
same,"activity change, negative = inhibition",[3],3.02% (inactive)
same,max response,[3]; [9],2.28%
same,max response,[3]; [10],5.87%
same,Potency,[8],inactive
same,Potency,[4],inactive
CCCCCCCCCc1ccc(OCCOCCOCCOCCOCCOCCOCCOCCOCCO)cc1,Potency,[1],inactive
same,Potency,[2],inactive
same,"activity change, negative = inhibition",[3],-9.66% (inactive)
same,max response,[3]; [9],4.66%
same,max response,[3]; [10],-5.26%
same,Potency,[4],inactive
same,"activity, negative = inhibition",[6]; parasite line B,-22.2% (inactive)
same,Potency,C2A,inactive
same,Potency,CP201,inactive
same,Potency,CP238,inactive
same,Potency,CP262,inactive
same,Potency,CP268,inactive
same,Potency,CP315,inactive
same,Potency,DFO2036,inactive
same,Potency,FAB9,inactive
same,Potency,PC15,inactive
same,Potency,PC49,inactive
O=C(O)C1OC(O)C(O)C(O)C1O (stereo unspecified),Potency,[7],inactive
same,"activity change, negative = inhibition",[3],-3.53% (inactive)
same,max response,[3]; [9],-1.15%
same,max response,[3]; [10],-5.5%
same,Potency,[8],inactive
CC(=O)OCC(=O)[C@@]12OC3(CCCC3)OC1CC1C3CCC4=CC(=O)C=C[C@@]4(C)[C@]3(F)C(O)C[C@]12C (stereo partly specified),Potency,[1],inactive
same,Potency,[2],inactive
same,"activity change, negative = inhibition",[3],9.16% (inactive)
same,max response,[3]; [9],-2.26%
same,max response,[3]; [10],7.71%
same,Potency,[4],inactive
same,Potency,[5],inactive
same,Potency,C2A,inactive
same,Potency,CP201,inactive
same,Potency,CP262,inactive
same,Potency,CP268,inactive
same,Potency,CP315,inactive
same,Potency,FAB9,inactive
same,Potency,PC15,inactive
same,Potency,PC49,inactive
C=Cc1c(C)/c2[n-]/c1=C\c1[n-]c(c(CC)c1C)/C=c1\[n-]c3c(c1C)C(=O)C(C(=O)[O-])C=3c1[n-]c(c(C)c1CCC(=O)[O-])\C=2.[Cu].[Na+].[Na+] (stereo unspecified),Potency,[1],inactive
same,Potency,[2],inactive
same,"activity change, negative = inhibition",[3],23.5% (inactive)
same,max response,[3]; [9],-5.82%
same,max response,[3]; [10],20.1%
same,Potency,[8],20 µM (active)
same,Potency,[4],32.2 µM (active)
same,Potency,[5],inactive
same,"activity, negative = inhibition",[6]; parasite line A,-17.5% (inactive)
same,Potency,C2A,inactive
same,Potency,CP201,inactive
same,Potency,CP262,inactive
same,Potency,CP268,inactive
same,Potency,DFO2036,inactive
same,Potency,FAB9,inactive
same,Potency,PC49,inactive
